# RBX1-CUL1 inh = inhibitors of human ROC1-CUL1 ubiquitin ligase activity; hit rate 0.6% among 140,000; in vitro K48 di-Ub FRET, acceptor:donor ratio, 45 min; E3 ubiquitin-protein ligase RBX1 (Homo sapiens) + Cullin-1 (Homo sapiens), P62877+Q13616; inhibition, % at 10 µM; in the data active = inhibition above about 25%
# Target sequence (P62877 whole entry, looked up): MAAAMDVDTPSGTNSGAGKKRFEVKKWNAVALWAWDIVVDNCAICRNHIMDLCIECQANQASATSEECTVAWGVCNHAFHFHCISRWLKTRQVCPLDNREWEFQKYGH
# Target sequence (Q13616 whole entry, looked up): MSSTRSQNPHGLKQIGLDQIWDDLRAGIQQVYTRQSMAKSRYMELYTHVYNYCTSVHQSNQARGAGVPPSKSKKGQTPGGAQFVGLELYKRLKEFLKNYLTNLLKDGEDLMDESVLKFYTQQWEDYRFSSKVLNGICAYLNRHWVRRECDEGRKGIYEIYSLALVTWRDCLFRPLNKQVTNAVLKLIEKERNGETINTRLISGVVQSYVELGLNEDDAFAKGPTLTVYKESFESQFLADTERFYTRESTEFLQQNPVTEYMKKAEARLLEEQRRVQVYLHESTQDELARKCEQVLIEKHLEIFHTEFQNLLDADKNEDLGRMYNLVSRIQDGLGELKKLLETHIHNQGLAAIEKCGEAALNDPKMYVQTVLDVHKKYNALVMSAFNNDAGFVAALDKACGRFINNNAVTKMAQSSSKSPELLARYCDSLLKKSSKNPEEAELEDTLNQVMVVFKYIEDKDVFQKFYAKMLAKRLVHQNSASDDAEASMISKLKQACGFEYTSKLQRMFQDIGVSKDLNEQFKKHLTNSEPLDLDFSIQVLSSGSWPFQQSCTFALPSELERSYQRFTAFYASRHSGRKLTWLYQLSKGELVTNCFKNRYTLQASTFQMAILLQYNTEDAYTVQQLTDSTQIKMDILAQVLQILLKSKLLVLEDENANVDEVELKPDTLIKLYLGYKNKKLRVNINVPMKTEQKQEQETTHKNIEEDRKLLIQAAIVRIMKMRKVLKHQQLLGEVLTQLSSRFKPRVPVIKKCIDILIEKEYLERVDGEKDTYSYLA
# Active calls of the source: *. Many of the other results were omitted from the sample, so hits are more common in it than they were.
SMILES,RBX1-CUL1 inh
Cc1cc(C(=O)O)ccc1-c1ccc(/C=C2\SC(=O)N(CC(=O)N3CCCC3)C2=O)o1,10.4
COc1ccc(-c2[nH]nc3c2C(c2ccc(OC)c(Cn4nnc5ccccc54)c2)C(C#N)C(=N)O3)cc1 (stereo not given),-7.7
Fc1ccc(-c2cc(-c3ccccc3)nc(-n3cccn3)n2)cc1,-2.3
N#CC1C(=N)Oc2n[nH]c(-c3ccc(-c4ccccc4)cc3)c2C1c1ccccn1 (stereo not given),30.8*
CN1CCC(N(C)C(=O)CCC2CCCN(C(=O)CC34CC5CC(CC(C5)C3)C4)C2)CC1 (stereo not given),5.1
O=C1NN(c2ccc(I)cc2)C(=O)/C1=C\c1ccc(O)cc1O,-15.2
CN=C1CC=C(Br)C=C(C(=O)/C=C/c2ccc(Cl)cc2)C1=O,63.4*
CC(/C=C1\SC(=S)N(c2ccc(C(=O)O)cc2)C1=O)=C\c1ccccc1,106.1*
COCCNC(=O)c1ccc(OC2CCN(C(=O)CCn3cncn3)CC2)c(Cl)c1,4.5
O=C(Nc1cc2nn(-c3ccccc3)nc2cc1Cl)c1ccc2c(c1)OCCO2,9.0
O=c1/c(=C\c2cc3c(cc2[N+](=O)[O-])OCO3)sc2n1C(c1cccs1)C1=C(N=2)c2ccccc2CC1 (stereo not given),-7.2
COc1ccc(-c2cc(-c3ccc(Cl)cc3)c3c(N)c(C(=O)Nc4ccc(C)cc4)sc3n2)cc1,-5.8
O=C1OC2(CCCCC2)OC(=O)C1=Cc1ccc(Nc2ccc(F)cc2)o1,4.0
CCCCOc1ccc(/C=C2/C(=O)N(c3cccc(Cl)c3C)N=C2C)cc1OC,16.6
CC(NC(=O)Cn1cnc([N+](=O)[O-])n1)C1CC2CCC1C2 (stereo not given),4.5
COc1cccc(C(=O)Nc2ccc(N3CCN(C(C)=O)CC3)c(Cl)c2)c1,-4.5
CC1(C)NC(=O)c2ccccc2O1,-2.3
COC(=O)c1ccc(N2NC(=O)/C(=C/c3ccc(C)cc3)C2=O)cc1,27.3*
COc1cc(/C=C2\C(=O)N(c3ccc(S(N)(=O)=O)cc3)N=C2C)cc(OC)c1OC,32.1*
CN(C(=O)c1coc(COc2cccc3cnccc23)n1)C(C1CC1)C1CC1,-0.1
O=c1c(Cl)cc(Cl)nn1-c1ccccc1,-7.5
CCCCCCN1C(=O)NC(=O)/C(=C\c2ccc3c(c2)OCO3)C1=O,7.0
O=C(Oc1ccc(-c2ccccc2)cc1)c1ccc(-c2ccc(Cl)cc2)o1,10.9
COc1ccccc1C1NCCS1 (stereo not given),33.1*
CC(=O)CSc1ncnc2sc(C)c(C)c12,-5.8
SMILES,RBX1-CUL1 inh
Cc1[nH]n(-c2ccccc2)c(=O)c1/C=N/NC(=O)Cc1ccc(Br)cc1,0.2
COc1cccc(CC2=NC(=O)N(Cc3ccc(C)cc3)C2=O)c1OCC(=O)Nc1ccc(C)cc1,-2.6
Cc1ccc(NC(=O)c2c(NC(=O)C(C)(C)C)sc3c2CCCC3)c(C)c1,-4.6
CCOC(=O)COc1c(I)cc(/C=C2/SC(=Nc3ccc(OC)cc3)NC2=O)cc1OC,6.6
COc1ccc(S(=O)(=O)NCC(C)C)cc1,-0.5
Oc1ccc(NCc2ccccc2OCc2ccccc2)cc1,6.5
CN(C(=O)c1ccc(=O)n(C)n1)C1CCCN(CCc2ccccc2)C1 (stereo not given),-0.1
CC(C)Oc1ccc(C(=O)C2C(=O)C(=O)N(c3ccccn3)C2c2ccc(Cl)cc2)cc1 (stereo not given),-4.1
O=C1NN(c2cccc(Br)c2)C(=O)/C1=C\c1ccc(-c2ccc(C(=O)O)cc2)o1,60.2*
Cc1cc(C(=O)O)ccc1-c1ccc(/C=C2/SC(=O)N(C(C)C)C2=O)o1,63.9*
CCOC(=O)C1=C(C)N=c2s/c(=C/c3ccc(O)cc3)c(=O)n2C1c1cc(OC)ccc1OC (stereo not given),-2.6
O=C(Cc1ccccc1F)Nc1ccc2c(c1)CN(Cc1ccncc1)CC2,-8.2
O=C(c1cc(COc2ccccc2)on1)N1CCCCC1CCn1cccn1 (stereo not given),-3.9
Cc1[nH]n(-c2ccccc2)c(=O)c1C(C[N+](=O)[O-])c1ccc(F)cc1 (stereo not given),59.4*
N#Cc1nc(N2CCOCC2)nc(N2CCOCC2)n1,0.8
CC1=NN(c2nc(-c3ccc(Br)cc3)cs2)C(=O)C1N=Nc1cccc(O)c1 (stereo not given),-1.5
CC(=O)Oc1ccc(OC(C)=O)c2c1C1CCCCC1=C1CCCCC12 (stereo not given),1.9
CC(=O)NC1=NC(=O)/C(=C/c2sccc2C)S1,2.5
CCOc1cc(C=C2C(=O)NC(=S)NC2=O)cc(Cl)c1OCc1ccc(C(=O)O)cc1,50.4*
O=C1CC=Cc2ccc(O)c(O)c2C1=O,53.1*
Cc1nc2ccccc2c(=O)n1Nc1ccccc1C(=O)O,3.7
O=C1NN(c2ccc(I)cc2)C(=O)/C1=C\c1ccc(-c2ccc(Br)cc2C(=O)O)o1,45.0*
COc1ccc(C(C)OC2CC(=O)CC3C(=O)c4cccc(O)c4C(=O)C23)cc1 (stereo not given),2.4
Cc1ccc2cc(C3=CCC(=O)O3)ccc2c1,20.0
O=C1NN(c2ccc(Cl)cc2)C(=O)/C1=C/c1ccc(O)cc1O,-4.3
SMILES,RBX1-CUL1 inh
O=C1NC(=S)S/C1=C/c1c(Cl)cc(Cl)c(O)c1Cl,27.8*
CN(C)c1ccc(/C=C2\C(=O)NN(c3ccccc3)C2=O)cc1Br,-3.7
CCOc1nc(N=C(Cl)N(C)C)c(C#N)c(-c2ccc(C)cc2)c1C#N,7.1
COc1cc(/C=N/NC(N)=S)ccc1OCc1ccc(Cl)cc1Cl,6.2
CC(C)OC(=O)c1ccc(-c2ccc(/C=C3/C(=O)NN(c4ccccc4)C3=O)o2)cc1,3.0
COc1cc(OC)c(/C=N/NC(=O)c2ccc(Cl)cc2Cl)cc1Br,-4.0
O=C1NC(=S)S/C1=C/c1ccccn1,-3.8
O=C(c1cncc(Br)c1)N1CCN(Cc2ccccc2)CC1,-7.9
O=C(COc1ccc(Br)cc1C1C2=C(CCCC2=O)OC2=C1C(=O)CCC2)Nc1ccccc1,1.9
CC1CCc2c(sc3nnn(Cc4cccc(C(=O)OC(C)C)c4)c(=O)c23)C1 (stereo not given),-4.1
COc1cc(/C=C2/C(=O)N(c3ccc(Cl)c(Cl)c3)N=C2C)cc(OC)c1OC,-2.9
COc1cc(/C=C2\C(=O)NN(c3ccccc3)C2=O)cc(I)c1OCc1ccc(Cl)c(Cl)c1,12.4
O=C(Cc1ccc(Cl)cc1)Nc1ccc(Cl)cc1C(=O)Nc1cccc(F)c1,-11.2
CCC1(N)C(=O)c2ccccc2C1=O,6.6
C=CCOc1ccc(C2C(C(=O)OCC)=C(C)N=c3s/c(=C\c4cc(I)c(O)c(OC)c4)c(=O)n32)cc1 (stereo not given),37.0*
Cc1cc(C)c2nc(SCCN3CCOCC3)cc(C)c2c1,6.8
COc1ccccc1C(=O)N1CCOc2c(cc(-c3nc4ccccc4s3)cc2OC2CCOC2)C1 (stereo not given),8.2
COc1ccc(Cc2nn3c(Cc4ccc(Cl)cc4)nnc3s2)cc1,0.7
COc1ccc(CC(=O)NCC2CCCN(Cc3nc4ccc(F)cc4[nH]3)C2)cc1 (stereo not given),-6.8
C=CCN1C(=O)NC(=O)/C(=C\c2ccc(-c3cc(Cl)ccc3Cl)o2)C1=O,97.5*
Clc1ccc(-c2ccncn2)cc1Cl,6.9
O=C(Nc1ccc2c(c1)OCCO2)c1ccc(C2CCCN2)s1 (stereo not given),5.0
